High-throughput results (PubChem BioAssay)
The list is not random: actives were taken first. Their share in the collection is about 1.8%.
p53ts 39C tox = cytotoxicity in p53ts cells at nonpermissive temperature | 1.5% of 130,000 active | H1299-p53A138V viability at 39C, ATP luminescence, 24 h | Potency, µM (titrated, usually from 46.1 µM), inactives show top-dose activity change, negative = cell killing, usual class: cytotoxic; also: % is scaled to controls: 0 for no effect and ±100 for the full control effect; nearly all actives have a fitted effect of over 55% in size
p53ts 32C tox = p53ts cell cytotoxicity, permissive temperature; H1299-p53A138V at 32C, ATP luminescence viability, 24 h; Potency, µM (doses to about 46.1 µM), without a hit: top-dose activity change, negative = cytotoxicity, hits mostly cytotoxic; 0.93% of 130,000 active; AID 924;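 also: 0% = DMSO and -100% = full killing by reference compound; nearly all actives have a fitted effect of over 55% in size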
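Viability by ATPlite luminescence after 24 h compound treatment (up to 46 uM) at the permissive 32C. Cells are H1299 carrying p53 A138V. Scale runs from DMSO basal to 100 uM tamoxifen as full kill; AC50 from Hill fits.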
Peg3 imprint = induces erasure of genomic imprints in mouse ES cells; mouse ES Peg3-LacZ reporter, beta-gal luminescence, 40 h; Potency, µM (highest dose often 60.7 µM), without a hit: top-dose activity change, positive = activation, usual class: activators; 0.02% of 110,000 active
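Imprint erasure is scored as LacZ activity from the silenced maternal Peg3 allele in feeder-free female ES cells cultured 40 h with LIF. Luminescence is normalized to in-plate negative controls and fitted to the Hill equation.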
Active calls of the source: *; ? = inconclusive; / = not tested or not shown; [ ] = another dose, or the depositor's remark. Calls follow the shape of the dose curve; as a rule, active = well fitted curve in the direction sought with a large enough effect; inconclusive = small, poorly fitted or top-dose-only effect, or another doubt; inactive = no such curve, though single readings can be large; an effect the other way counts as inactive or inconclusive. Potency is read from the fitted curve at half-maximal effect.

SMILES	p53ts 39C tox	p53ts 32C tox	Peg3 imprint
COc1ccc(Cl)cc1C(=O)Nc1ccc2c(c1)OCO2	?	?	-15%
COc1ccc(C(=O)c2c[nH]c3ccccc23)cc1	10µM*	7.9µM*	-26%
C=Cc1ccc(Cn2c(C(=O)O)c(CNCc3ccccc3)c3ccc(C)cc32)cc1	16µM*	?	3%[10.9 µM]
CCOC(=O)c1ccc(NC(=O)c2cc(=O)c3cc(CC)ccc3o2)cc1	26%	10%	-6%[10.9 µM]
CC(=NCc1ccco1)c1c(C)[nH]n(-c2nc3ccccc3s2)c1=O	7.9µM*	?	-93%
Cc1cc(N2CCN(C)CC2)nc2ccc(NC(=O)Nc3ccc(Cl)cc3)cc12	-11%	-14%	-6%[10.9 µM]
O=C(NCc1cccc(F)c1)c1ccc(NC(=O)c2nsc3ccccc23)cc1	10µM*	11µM*	7%[10.9 µM]
COC(=O)c1ccc(NC(=O)c2cccc(OC)c2)cc1	?	13µM*	-86%
CCC(C(=O)NC1CCCCC1)n1c(SCc2cccc(F)c2)nc2ccncc21 (stereo not drawn)	-16%	-9%	-4%[10.9 µM]
Cc1cc(C)nc(Nc2ccc(N3CCCC3)cc2)n1	-23%	-21%	-31%
COc1ccc(CNC(=O)c2cc(-c3ccc(Br)s3)nc3ccccc23)cc1	10µM*	-6%	3%[10.9 µM]
O=c1c(-c2cc(F)cc(F)c2)nc2cnc(N3CCOCC3)nc2n1C[C@H]1CCCO1	2%	6%	-5%
CC(C)COc1ccc(C(=O)Nc2nnc(S(=O)(=O)N(C)Cc3ccco3)s2)cc1	10µM*	?	-74%[10.9 µM]
CCOC(=O)c1ccc(NC(=O)c2cc3ccccc3o2)cc1	-24%	-24%	-48%
Cc1cccc(N2CCN(S(=O)(=O)c3ccc4oc(=O)c5ncn(C)c5c4c3)CC2)c1C	-8%	11%	-10%[10.9 µM]
Nc1c(-c2nc(-c3ccccc3Cl)no2)nnn1-c1ccccc1F	-10%	-15%	-5%[10.9 µM]
Cc1ccc(C2CCN(C(=O)Nc3ccccc3)C2)cc1 (stereo not drawn)	?	?	-48%
CCOC(=O)c1cccc(NC(=O)c2cc3ccccn3n2)c1	13µM*	10µM*	-17%[10.9 µM]
Cc1ccc(CNCc2c(C(=O)O)n(Cc3ccc(C)cc3)c3cc(C)ccc23)cc1	?	?	-15%[10.9 µM]
Cc1ccc(N[C@H](c2ccccc2)c2ccc3cccnc3c2O)cc1	?	-29%[9.22 µM]	-7%[10.9 µM]
Cc1cccc2c1-c1sc(C(=O)N3CCN(c4cccc(Cl)c4)CC3)cc1CO2	-16%	9%	-6%[10.9 µM]
Nc1ccc(-c2ccc3ccccc3n2)cc1	?	?	-80%
COc1ccccc1Nc1nnc(SCC(=O)N2CCCC2)s1	-19%	-5%	-78%
Cc1cc(C(=O)CSc2nncs2)c(C)n1-c1c(C)n(C)n(-c2ccccc2)c1=O	-16%	8%	-1%
O=C(NC1=NCCS1)c1cccs1	7%	-11%	-3%
SMILES	p53ts 39C tox	p53ts 32C tox	Peg3 imprint
CCc1ccc2oc(-c3cc(N)ccc3O)nc2c1	13µM*	13µM*	-71%
Cc1ccc(-c2cc(-c3ccccc3)no2)c(O)c1	5µM*	/	/
Cc1cc(C)nc(N(C#N)CC(=O)N2CCC(C(N)=O)CC2)n1	8%	4µM*	-62%
O=S(=O)(NCCCCCCc1ccccc1)c1cccc2c(Cl)cccc12	-16%	23%	-13%
Cc1nn2c(=O)cc(COC(=O)c3cccc(NC(=O)c4ccc(C(C)(C)C)cc4)c3)nc2s1	2.5µM*	2.5µM*	-12%[10.9 µM]
Cc1ccc(CSc2cn(CC(=O)N3CCCCCC3)c3ccccc23)cc1	1%	-6%	-20%[10.9 µM]
COc1cccc(C2=CC(c3ccccc3F)n3ncc(C(=O)Nc4ccc(C)cc4)c3N2)c1 (stereo not drawn)	47%	20%	-16%[10.9 µM]
CC1CCN(c2nncc3ccccc23)CC1	-6%	6%	-15%
COc1ccc(OC)c(S(=O)(=O)Nc2cccc(-c3ccc(N4CCCCC4)nn3)c2)c1	?	-3%	13%[10.9 µM]
c1ccc2sc(SCN(C3CCCCC3)C3CCCCC3)nc2c1	-1%[9.22 µM]	-2%[9.22 µM]	-4%[10.9 µM]
CC(C)Oc1ccc(C(=O)Nc2ccc3oc(-c4ccncc4)nc3c2)cc1	20%	4%	-7%[10.9 µM]
CC(C(=O)O)c1ccc(N2Cc3ccccc3C2=O)cc1 (stereo not drawn)	10µM*	10µM*	-92%
N[C@@H](CO)C(=O)NNCc1ccc(O)c(O)c1O	6%[20.6 µM]	-2%[20.6 µM]	-7%[16.8 µM]
c1ccc(-c2nc3nonc3nc2-c2ccccc2)cc1	13µM*	?	-27%
CC(=O)c1ccc(S(=O)(=O)Nc2cccc(-c3ccc(N4CCCCC4)nn3)c2)cc1	5µM*	10µM*	-17%[10.9 µM]
COc1ccc(Cl)cc1NC(=O)Cn1c(=O)n(-c2ccc(C)cc2)c(=O)c2ccc(C(=O)NCc3ccccc3Cl)cc21	0%	0%	?
COc1ccc2c(c1)Cc1sc(NC(=O)c3cccc(Cl)c3)nc1-2	25µM*	?	11%[10.9 µM]
CCOc1ccc(/C=C/c2nc3ccccc3n2S(=O)(=O)c2cccc(Cl)c2)cc1	10µM*	13µM*	23%[10.9 µM]
Cc1cc2nc(-c3cccc(NC(=O)c4ccc(Br)o4)c3C)oc2cc1C	?	?	-24%
CCc1ccc(CNC(=O)C2CCCN(c3nnc(C)c4c(C)n(-c5ccc(OC)cc5)nc34)C2)cc1 (stereo not drawn)	34%	?	27%[10.9 µM]
COc1ccc(CCN2CCC(CNC(=O)c3cnn(-c4ccccc4)c3C3CCN(C(=O)OC(C)(C)C)CC3)CC2)cc1	13µM*	-9%	-10%[10.9 µM]
COC(=O)c1ccc2c(=O)n(CCCCCC(=O)N3CCN(c4ccccc4)CC3)c(=O)[nH]c2c1	?	?	-8%
COc1cc(OC)cc(-c2nc3ccccc3c(=O)o2)c1	22%	-5%	/
CC(=O)Nc1ccc(S(=O)(=O)Nc2cccc(-c3ccc(N4CCC(C)CC4)nn3)c2)cc1	3.5µM*	2.5µM*	-10%[10.9 µM]
CCCCN(c1ccccc1)c1ncnc2c1cnn2-c1ccc(Cl)cc1	-22%	-14%	-12%[10.9 µM]
SMILES	p53ts 39C tox	p53ts 32C tox	Peg3 imprint
CC1=C(C(=O)OC2CCCCCC2)C(c2ccc(Cl)cc2)CC(=O)N1 (stereo not drawn)	?	2%	-9%[10.9 µM]
COCCCNC(=O)CCCn1c(SCC(=O)c2ccc(Br)cc2)nc2c(sc3ccccc32)c1=O	-4%	4%	6%[10.9 µM]
CNC(=O)Cn1ncc2c(C)n(Cc3ccc(C)cc3)c(C)c2c1=O	0%	0%	/
CC1CCc2nc(NC(=O)Cc3ccc(Cl)cc3)sc2C1 (stereo not drawn)	-5%	30%	-4%[10.9 µM]
O=c1oc2ccc3ccccc3c2cc1-c1nnc(Nc2cccc(F)c2)s1	11%	8%	-8%[10.9 µM]
CCCCCCCC/C=C\CCCCCCCC(=O)NCCc1ccc(O)c(O)c1	13µM*	?	-47%
Cc1nnc(NC(=O)c2nc(S(=O)(=O)Cc3ccccc3)ncc2Cl)s1	16µM*	?	-34%[10.9 µM]
COc1ccc(-c2cn3ccc4ccccc4c3n2)cc1	11µM*	?	/
O=C(Nc1ccc(CN2CCOCC2)cc1)c1ccccc1F	-19%	?	/
COc1ccc(-c2nc(Cn3c(SCc4cccc(F)c4)nc4ccncc43)c(C)o2)cc1OC	-10%	-14%	-23%
O=S(=O)(c1ccccc1)c1nc(-c2cccs2)oc1N1CCCCC1	5%	-3%	-4%[10.9 µM]
